From PubChem BioAssay (EPA / NIEHS)
Records with an inconclusive call do not appear. Calls of active or inactive are those of the source. The calls were made as follows, unless noted: active = hit-call score of the fitted dose curve at least 0.9, where 1 is the maximum; inactive = score below 0.9.

How the values were obtained:
[1] = CCTE_Harrill_HTTr_Viability_MCF7: CCTE's 6-hour Cell Viability Assessment for the High-Throughput Transcriptomics (HTTr) Platform, in MCF-7 cells cultured in DMEM + 10% fetal bovine serum, Harrill Lab (AID 2284010)
Outline: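 Eight-point concentration series, six-hour exposure. Propidium iodide exclusion imaged to assess membrane integrity as a cytotoxicity readout; bidirectional fitting was done with DMSO as negative control and activity baseline.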

[2] = CCTE_Harrill_HTTr_Apoptosis_MCF7: CCTE's 6-hour Apoptosis Assessment for the High-Throughput Transcriptomics (HTTr) Platform, in MCF-7 cells cultured in DMEM + 10% fetal bovine serum, Harrill Lab (AID 2284011)
Outline: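 High-content imaging of CellEvent Caspase 3/7 Green signal follows a six-hour exposure, with eight concentrations per chemical. MCF-7 cells grown in DMEM plus 10% fetal bovine serum; activity fitted in both directions against DMSO.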

[3] = CCTE_Harrill_HTTr_CellCount_MCF7: CCTE's Cell Proliferation Assessment for the High-Throughput Transcriptomics (HTTr) Platform, Harrill Lab (AID 2284012; active = hit-call score of the fitted dose curve at least 0.9, where 1 is the maximum;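 also: count of Hoechst-stained nuclei per well by high-content imaging in MCF-7 cells; cells exposed to compound for six hours; intended direction is loss of nuclei count meaning fewer cells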)
Outline: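 For this full-screen endpoint, MCF-7 cultures received eight compound dilutions for six hours. Well nuclei counts from Hoechst imaging were analyzed relative to DMSO.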

Measured: outcome

Clc1ccc(C2(Cn3cncn3)CC(Br)CO2)c(Cl)c1 (stereo not given)
inactive: [1] | [2] | [3]

CC(Br)C(=O)O (stereo not given)
inactive: [1] | [2] | [3]

CC1(C)Cc2cccc(O)c2O1
inactive: [1] | [2] | [3]

[O-][Cl+2]([O-])O
inactive: [1] | [2] | [3]

Oc1c(I)cc(I)cc1I
inactive: [1] | [2] | [3]

O=C(Cc1ccccc1)c1ccccc1
inactive: [1] | [2] | [3]

CCc1ccccc1C
inactive: [1] | [2] | [3]

O=CC=O
inactive: [1] | [2] | [3]

O=C(O)C(F)(F)C(F)(F)C(F)(F)C(F)(F)C(F)(F)C(F)(F)F
inactive: [1] | [2] | [3]

CCCCCCCCCl
inactive: [1] | [2] | [3]
